# Measured values taken from PubChem BioAssay AID1159580 (chemical genetic matrix, 2015).
# About 2,000 (36%) of roughly 5,500 compounds were called active. Roughly 18% stayed inconclusive and do not appear here. The list shows a part of the results. Values without a mark were called inactive. No stated cut-off is given here; in the data, active means normalized growth mostly below about 0.91 (no sharp cut-off); inconclusive means no clear call, values can overlap the other calls; inactive means mostly above about 0.92.
# Assay: chemical genetic growth profiling, strain panel (AID 1159580);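 further: tested at 20 µM; growth read once vehicle control cultures reached saturation at 30 °C; 1 = growth at the plate median or of vehicle wells; lower values mean less growth of the strain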
# Settings: S. cerevisiae deletion strains, growth OD
# [1] = locus YDL101C, strain DUN1, hits give low values
# [2] = locus YDR150W, strain NUM1, hits give low values
# [3] = locus YGR078C, strain PAC10, hits give low values
# [4] = locus YHR030C, strain SLT2, hits give low values
# [5] = locus YJR075W, strain HOC1, hits give low values
# [6] = locus YPL241C, strain CIN2, hits give low values
# [7] = locus YAR019C, strain CDC15, hits give low values
# [8] = locus YBL105C, strain PKC1, hits give low values
# [9] = locus YBR135W, strain CKS1, hits give low values
# [10] = locus YBR136W, strain MEC1, hits give low values
# [11] = locus YBR160W, strain CDC28, hits give low values
# [12] = locus YDL017W, strain CDC7, hits give low values
# [13] = locus YDL028C, strain MPS1, hits give low values
# [14] = locus YDL108W, strain KIN28, hits give low values
# [15] = locus YDL132W, strain cdc53, hits give low values
# [16] = locus YDL214C, strain PRR2, hits give low values
# [17] = locus YDR052C, strain DBF4, hits give low values
# [18] = locus YDR054C, strain cdc34, hits give low values
# [19] = locus YDR226W, strain ADK1, hits give low values
# [20] = locus YDR477W, strain SNF1, hits give low values
# [21] = locus YER123W, strain YCK3, hits give low values
# [22] = locus YER133W, strain GLC7, hits give low values
# [23] = locus YFL009W, strain cdc4, hits give low values
# [24] = locus YFL029C, strain CAK1, hits give low values
# [25] = locus YFR003C, strain YPI1, hits give low values
# [26] = locus YFR019W, strain FAB1, hits give low values
# [27] = locus YFR028C, strain CDC14, hits give low values
# [28] = locus YGR040W, strain KSS1, hits give low values
# [29] = locus YGR052W, strain FMP48, hits give low values
# [30] = locus YGR092W, strain DBF2, hits give low values
# [31] = locus YHR079C, strain IRE1, hits give low values
# [32] = locus YHR082C, strain KSP1, hits give low values
# [33] = locus YHR205W, strain SCH9, hits give low values
# [34] = locus YIL147C, strain SLN1, hits give low values
# [35] = locus YJL095W, strain BCK1, hits give low values
# [36] = locus YJR016C, strain ILV3, hits give low values
# [37] = locus YJR066W, strain TOR1 (second series), hits give low values
# [38] = locus YJR066W, strain TOR1, hits give low values
# [39] = locus YKL048C, strain ELM1, hits give low values
# [40] = locus YKL101W, strain HSL1, hits give low values
# [41] = locus YKL193C, strain SDS22, hits give low values
# [42] = locus YKL203C, strain TOR2, hits give low values
# [43] = locus YLR113W, strain HOG1, hits give low values
# [44] = locus YML070W, strain DAK1, hits give low values
# [45] = locus YMR001C, strain CDC5, hits give low values
# [46] = locus YMR205C, strain PFK2 (second series), hits give low values
# [47] = locus YMR277W, strain FCP1, hits give low values
# [48] = locus YNL006W, strain LST8, hits give low values
# [49] = locus YNL020C, strain ARK1, hits give low values
# [50] = locus YNL161W, strain CBK1, hits give low values
# [51] = locus YNL183C, strain NPR1, hits give low values
# [52] = locus YNL207W, strain RIO2, hits give low values
# [53] = locus YNL222W, strain SSU72, hits give low values
# [54] = locus YNL307C, strain MCK1 (second series), hits give low values
# [55] = locus YOL078W, strain AVO1, hits give low values
# [56] = locus YOL136C, strain PFK27, hits give low values
# [57] = locus YOR061W, strain CKA2, hits give low values
# [58] = locus YOR119C, strain RIO1, hits give low values
# [59] = locus YOR231W, strain MKK1, hits give low values
# [60] = locus YOR329C, strain SCD5, hits give low values
# [61] = locus YPL031C, strain PHO85, hits give low values
# [62] = locus YPL153C, strain RAD53, hits give low values
# [63] = locus YPL204W, strain HRR25, hits give low values
# [64] = locus YPL209C, strain IPL1, hits give low values
# [65] = locus YPL256C, strain CLN2, hits give low values
# [66] = locus YPR025C, strain CCL1, hits give low values
# [67] = locus YPR106W, strain ISR1, hits give low values
# [68] = locus YPR111W, strain DBF20, hits give low values
# [69] = strain NNK1, hits give low values
# [70] = strain TSCII, hits give low values
structure (smiles),measurement,setting,value
CC(C)(O)C#Cc1ccc(/C=N\O)cc1,normalized growth,"locus YAL013W, strain DEP1, hits give low values",1.01
same,normalized growth,"locus YBR229C, strain ROT2, hits give low values",0.996
same,normalized growth,[1],0.99
same,normalized growth,"locus YDL134C, strain PPH21, hits give low values",0.981
same,normalized growth,[2],0.938
same,normalized growth,"locus YEL061C, strain CIN8, hits give low values",0.984
same,normalized growth,[3],1.03
same,normalized growth,[4],1
same,normalized growth,"locus YHR087W, strain rtc3, hits give low values",0.988
same,normalized growth,"locus YJR043C, strain POL32, hits give low values",1.02
same,normalized growth,[5],0.992
same,normalized growth,"locus YKL190W, strain CNB1, hits give low values",1
same,normalized growth,"locus YLR039C, strain RIC1, hits give low values",0.991
same,normalized growth,"locus YLR058C, strain SHM2 (second series), hits give low values",1.01
same,normalized growth,"locus YLR085C, strain ARP6, hits give low values",0.939
same,normalized growth,"locus YLR262C, strain YPT6, hits give low values",0.968
same,normalized growth,"locus YML094W, strain GIM5, hits give low values",0.975
same,normalized growth,"locus YMR219W, strain ESC1, hits give low values",0.987
same,normalized growth,"locus YMR263W, strain SAP30, hits give low values",0.962
same,normalized growth,"locus YNL128W, strain TEP1, hits give low values",0.998
same,normalized growth,"locus YNL153C, strain GIM3, hits give low values",1
same,normalized growth,"locus YNL298W, strain CLA4 (second series), hits give low values",0.977
same,normalized growth,"locus YNL322C, strain KRE1, hits give low values",0.992
same,normalized growth,"locus YNR030W, strain Alg12, hits give low values",1
same,normalized growth,"locus YPL055C, strain LGE1, hits give low values",0.936
same,normalized growth,[6],0.959
same,normalized growth,"locus YPR135W, strain CTF4, hits give low values",0.994
CC(C)(O)C#Cc1ccc(/C=N\Nc2ccccc2)cc1,normalized growth,[7],0.966
same,normalized growth,[8],0.963
same,normalized growth,[9],0.952
same,normalized growth,[10],0.954
same,normalized growth,[11],0.954
same,normalized growth,[12],0.961
same,normalized growth,[13],0.952
same,normalized growth,[1],0.954
same,normalized growth,[14],0.965
same,normalized growth,[15],0.949
same,normalized growth,[16],0.822
same,normalized growth,[17],0.955
same,normalized growth,[18],0.957
same,normalized growth,[19],0.968
same,normalized growth,[20],0.767
same,normalized growth,[21],0.569 (active)
same,normalized growth,[22],0.799
same,normalized growth,[23],0.948
same,normalized growth,[24],0.957
same,normalized growth,[25],0.957
same,normalized growth,[26],0.589 (active)
same,normalized growth,[27],0.965
same,normalized growth,[28],0.784
same,normalized growth,[29],0.716
same,normalized growth,[30],0.13 (active)
same,normalized growth,[4],0.507 (active)
same,normalized growth,[31],0.585
same,normalized growth,[32],0.795
same,normalized growth,[33],0.88
same,normalized growth,[34],0.954
same,normalized growth,[35],0.497 (active)
same,normalized growth,"locus YJL128C, strain PBS2, hits give low values",0.995
same,normalized growth,[36],0.948
same,normalized growth,[37],0.557 (active)
same,normalized growth,[38],0.644
same,normalized growth,[39],0.756 (active)
same,normalized growth,[40],0.78
same,normalized growth,[41],0.954
same,normalized growth,[42],0.831
same,normalized growth,[43],0.718 (active)
same,normalized growth,"locus YLR133W, strain CKI1, hits give low values",0.798
same,normalized growth,[44],0.556 (active)
same,normalized growth,[45],0.96
same,normalized growth,[46],0.872
same,normalized growth,[47],0.963
same,normalized growth,[48],0.954
same,normalized growth,[49],0.811
same,normalized growth,[50],0.954
same,normalized growth,[51],0.735
same,normalized growth,[52],0.958
same,normalized growth,[53],0.953
same,normalized growth,[54],0.41 (active)
same,normalized growth,[55],0.952
same,normalized growth,[56],0.614 (active)
same,normalized growth,[57],0.366 (active)
same,normalized growth,[58],0.799
same,normalized growth,[59],0.551 (active)
same,normalized growth,[60],0.955
same,normalized growth,[61],0.686
same,normalized growth,[62],0.565 (active)
same,normalized growth,[63],0.602 (active)
same,normalized growth,[64],0.959
same,normalized growth,[65],0.766 (active)
same,normalized growth,[66],0.948
same,normalized growth,[67],0.974
same,normalized growth,[68],0.968
same,normalized growth,[69],0.979
same,normalized growth,[70],0.951
CC(C)(O)C#Cc1ccc(/C=N\Nc2c(Cl)cc(Cl)cc2Cl)cc1,normalized growth,[7],0.982
same,normalized growth,[8],0.982
same,normalized growth,[9],0.962
same,normalized growth,[10],0.979
same,normalized growth,[11],0.969
same,normalized growth,[12],0.982
same,normalized growth,[13],0.973
same,normalized growth,[1],0.986
same,normalized growth,[14],0.968
same,normalized growth,[15],0.969
same,normalized growth,[16],0.881
same,normalized growth,[17],0.978
same,normalized growth,[18],0.963
same,normalized growth,[19],0.978
same,normalized growth,[20],0.773
same,normalized growth,[21],0.86
same,normalized growth,[22],0.862
same,normalized growth,[23],0.975
same,normalized growth,[24],0.973
same,normalized growth,[25],0.978
same,normalized growth,[26],0.848
same,normalized growth,[27],0.976
same,normalized growth,[28],0.833
same,normalized growth,[29],0.769
same,normalized growth,[30],0.746
same,normalized growth,[4],0.354 (active)
same,normalized growth,[31],0.668
same,normalized growth,[32],0.591 (active)
same,normalized growth,[33],0.832
same,normalized growth,[34],0.973
same,normalized growth,[35],0.341 (active)
same,normalized growth,"locus YJL157C, strain FAR1, hits give low values",0.886
same,normalized growth,[36],0.973
same,normalized growth,[37],0.86
same,normalized growth,[38],0.728
same,normalized growth,[39],0.93
same,normalized growth,"locus YKL067W, strain YNK1, hits give low values",0.893
same,normalized growth,[40],0.765
same,normalized growth,[41],0.974
same,normalized growth,[42],0.838
same,normalized growth,[43],0.574 (active)
same,normalized growth,[44],0.707
same,normalized growth,[45],0.974
same,normalized growth,[46],0.925
same,normalized growth,[47],0.971
same,normalized growth,[48],0.984
same,normalized growth,[49],0.758
same,normalized growth,[50],0.98
same,normalized growth,[51],0.728
same,normalized growth,[52],0.981
same,normalized growth,[53],0.979
same,normalized growth,[54],0.768
same,normalized growth,[55],0.978
same,normalized growth,[56],0.904
same,normalized growth,[57],0.73
same,normalized growth,[58],1.03
same,normalized growth,[59],0.708
same,normalized growth,[60],0.983
same,normalized growth,[61],0.709
same,normalized growth,[62],0.85
same,normalized growth,[63],0.839
same,normalized growth,[64],0.979
same,normalized growth,[65],0.766 (active)
same,normalized growth,[66],0.972
same,normalized growth,[67],0.977
same,normalized growth,[68],0.962
same,normalized growth,[69],0.972
same,normalized growth,[70],0.977
CN(C)CCCO[C@@H]1[C@H]2OC(C)(C)O[C@H]2O[C@@H]1C(O)CO (stereo not given in full),normalized growth,"locus YAL040C, strain CLN3, hits give low values",1
same,normalized growth,"locus YCL061C, strain MRC1 (second series), hits give low values",1
same,normalized growth,[2],1
same,normalized growth,"locus YDR363W, strain ESC2, hits give low values",1
same,normalized growth,"locus YER002W, strain NOP16, hits give low values",1.02
same,normalized growth,[3],1.01
same,normalized growth,[5],1.01
same,normalized growth,"locus YNL175C, strain NOP13, hits give low values",1.01
same,normalized growth,"locus YNL197C, strain WHI3, hits give low values",1.03
same,normalized growth,"locus YNL224C, strain SQS1, hits give low values",1
same,normalized growth,"locus YOR083W, strain WHI5 (second series), hits give low values",1.01
same,normalized growth,[6],1.01
